# Rows were chosen to be rich in hits. Some 2.4% of all compounds tested hit in one or more screens of this group.
# TLR9-MyD88 inh = inhibitors of human TLR9-MyD88 binding; inhibition, % at 4.98 µM; 340,000 compounds, 0.21% hits; Q9NR96+Q99836; AID 504734; CHO BLA complementation TLR9-MyD88, CCF4 FRET ratio;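 active means inhibition above the mean over all tested compounds plus 3 SD, cut at about 21% in these data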;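 further: 0% = DMSO only wells and 100% = clavulanate BLA inhibitor control wells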
# Target sequence (Q99836 whole entry, looked up): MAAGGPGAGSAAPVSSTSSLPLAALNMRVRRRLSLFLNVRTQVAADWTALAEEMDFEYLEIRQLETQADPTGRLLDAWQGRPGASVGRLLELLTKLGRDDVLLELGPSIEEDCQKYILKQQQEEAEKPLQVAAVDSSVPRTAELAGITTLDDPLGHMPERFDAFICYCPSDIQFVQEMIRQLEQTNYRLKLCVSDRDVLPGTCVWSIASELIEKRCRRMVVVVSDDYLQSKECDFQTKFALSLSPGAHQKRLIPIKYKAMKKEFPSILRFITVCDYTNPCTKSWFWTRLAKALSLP
# Target sequence (Q9NR96 whole entry, looked up): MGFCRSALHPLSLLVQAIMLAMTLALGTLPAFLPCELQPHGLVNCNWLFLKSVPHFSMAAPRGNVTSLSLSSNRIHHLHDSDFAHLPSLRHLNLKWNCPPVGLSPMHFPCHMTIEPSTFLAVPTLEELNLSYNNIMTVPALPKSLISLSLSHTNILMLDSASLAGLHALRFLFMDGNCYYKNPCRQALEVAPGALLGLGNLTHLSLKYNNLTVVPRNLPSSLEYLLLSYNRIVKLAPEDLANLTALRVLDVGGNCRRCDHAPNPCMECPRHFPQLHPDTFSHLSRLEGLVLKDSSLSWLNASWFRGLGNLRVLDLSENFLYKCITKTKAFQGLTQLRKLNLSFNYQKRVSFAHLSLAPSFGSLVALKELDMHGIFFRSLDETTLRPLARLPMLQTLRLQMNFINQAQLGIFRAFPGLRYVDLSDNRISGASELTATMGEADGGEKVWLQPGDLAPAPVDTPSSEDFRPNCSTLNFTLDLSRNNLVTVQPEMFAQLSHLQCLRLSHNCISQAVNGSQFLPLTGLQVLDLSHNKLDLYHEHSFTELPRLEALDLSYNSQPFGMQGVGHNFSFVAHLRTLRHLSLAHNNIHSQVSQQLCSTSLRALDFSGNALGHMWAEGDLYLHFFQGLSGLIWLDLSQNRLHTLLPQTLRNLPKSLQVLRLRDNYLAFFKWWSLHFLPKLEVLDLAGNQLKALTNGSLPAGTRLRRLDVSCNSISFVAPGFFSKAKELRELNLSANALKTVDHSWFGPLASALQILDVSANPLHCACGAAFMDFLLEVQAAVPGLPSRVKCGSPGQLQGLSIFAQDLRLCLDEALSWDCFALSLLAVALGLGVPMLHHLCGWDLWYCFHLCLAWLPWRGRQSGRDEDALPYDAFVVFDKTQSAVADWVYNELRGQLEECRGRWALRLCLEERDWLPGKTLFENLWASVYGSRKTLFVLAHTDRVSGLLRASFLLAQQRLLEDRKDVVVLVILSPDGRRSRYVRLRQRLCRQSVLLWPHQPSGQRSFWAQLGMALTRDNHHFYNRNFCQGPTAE
# HSF1 activator = increases HSF-1 driven luciferase reporter signal; NIH3T3-HGL HSF-1 luciferase reporter, MG132, 8 h; 100% = twice DMSO control signal; activation, % at 9 µM; 300,000 compounds, 1.7% hits; AID 504408;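 active means mean replicate activation of at least 50% with a set share of replicates each reaching 50%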;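 further: 0% = median of the neutral control wells and 100% = twice that signal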
# NOD2 RIPK2 PPI = blocks binding of human NOD2 to RIPK2. O43353. CHO BLA complementation NOD2-RIPK2, CCF4 ratio. inhibition, % at 4.98 µM. 360,000 compounds, 0.38% hits; in the data active means inhibition above about 21%;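 further: 0% = vehicle only and 100% = reference blocker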
# HSF1 inh = HSF1 inhibition. activity change, negative = inhibition, % at 7.5 µM (by protocol). 300,000 compounds, 0.77% hits. NIH3T3-HGL HSE-luciferase, MG132-induced, luminescence 8 h; stronger effect = lower value;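 active means more than half of replicate wells show activity change below -50%, luminescence cut by over half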;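 further: luciferase reports HSF-1 transcriptional activity via heat shock element; 0% = median of DMSO wells and -100% = zero luminescence signal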
# TLR4 MyD88 comp = inhibitors of human TLR4-MyD88 binding. O00206+Q99836. HeLa CL3-4 TLR4/MyD88 BLA complementation, FRET ratio. inhibition, % at 8.4 µM. 200,000 compounds, 0.18% hits; in the data active means inhibition above about 25%;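 further: 0% = vehicle and 100% = reference inhibitor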
# * = called active by the depositor; · = no result shown.
SMILES,TLR9-MyD88 inh,HSF1 activator,NOD2 RIPK2 PPI,HSF1 inh,TLR4 MyD88 comp
CC(C)(C)C(=O)NCC12C=CC(O1)C1C(=O)N(c3ccccc3)C(=O)C12 (centres undefined),7,203*,5,184,-7
Cn1nc(-c2ccc(Cl)cc2)nc2c(=O)n(C)c(=O)nc1-2,·,-94,·,-95*,-14
CCOc1ccc(OCCCC(=O)ON=C(N)c2ccccc2C)cc1,2,·,-12,·,·
COc1cccc(NC(=O)CCSc2nnc3scc(-c4ccccc4)n23)c1,4,-78,-3,-73*,-10
Cc1nonc1C1CCCN1Cc1cn[nH]c1-c1ccc(-c2ccccc2)cc1 (centres undefined),5,62*,-8,49,-7
COC(=O)c1ccccc1S(=O)(=O)N1CCC(C(=O)NCCC2=CCCCC2)CC1,-1,·,-11,·,·
CC(C)(C)NC(=O)C1c2ccccc2OCC(=O)N1CCCN1CCOCC1 (centres undefined),·,·,-8,·,·
Cn1c(SCC(=O)NCC2CCCO2)ncc(C(=O)Nc2ccc(F)cc2)c1=O (centres undefined),-14,67*,2,70,·
O=C(c1ccc2c(=O)n3c(nc2c1)CCCCC3)N1CCN(C(c2ccccc2)c2ccccc2)CC1,2,62*,2,23,1
Nc1c(C(=O)c2ccccc2)sc2snc(SCC(=O)c3ccccc3)c12,16,111*,2,51,-5
Oc1ccc2ccccc2c1CN1CCN(c2ccccc2F)CC1,-1,84*,2,73,-5
CN(CC(=O)Nc1cccc2ccccc12)C(=O)c1ccc(F)cc1F,-10,·,-11,·,·
CCC1COCCS(=O)(=O)N1Cc1ccccc1C (centres undefined),1,-69,-5,-61*,·
O=C(CCC(=O)N1CCc2ccccc21)N1CCc2ccccc21,·,·,·,·,-1
Brc1ccc2ncnc(NCc3ccco3)c2c1,-8,-19,-3,-26,7
Cc1cccc(Nc2nc(N)c([N+](=O)[O-])c(N3CCC(C)CC3)n2)c1,-13,20,-5,10,7
Cc1ccc(C)c(N2CCN(CCN3CCCCC3)CC2)c1,-2,-63,-7,-57*,·
CNC(=O)OCc1ncn(-c2ccccc2)c1COC(=O)NC,·,·,-9,·,·
COC(=O)Nc1ccc(SCC(=O)c2ccc(Cl)cc2)cc1,8,107*,14,72,-4
COc1ncc(-c2c(-c3ccccc3OC)sc3ccccc23)cn1,·,·,-8,·,·
O=C(NCc1ccc(Cl)cc1)C(=O)NCC1OCCN1S(=O)(=O)c1cc(F)ccc1F (centres undefined),-10,0,0,-2,·
Cc1cc(C(=O)NC2CCCN(Cc3ccc(Cl)cc3)C2)n(C)n1 (centres undefined),0,-89,-7,-85*,·
CCOC(=O)CC1C(=O)NCCN1C(=O)c1cccc(OC)c1 (centres undefined),-4,-2,0,5,·
CCOC(=O)CC(=O)CSc1nc2ccc(C)cc2cc1C#N,7,·,8,·,15
COc1ccc(CN(CC2CCC(C(=O)O)CC2)C(=S)Nc2cc(Cl)ccc2OC)cc1 (centres undefined),-6,337*,-7,266,-19
SMILES,TLR9-MyD88 inh,HSF1 activator,NOD2 RIPK2 PPI,HSF1 inh,TLR4 MyD88 comp
CCOc1ccccc1N1CCN(C(=O)c2ccc3nc(N)sc3c2)CC1,10,·,-4,·,·
COc1ccccc1-c1cc(C(=O)NC(C)C)no1,2,54*,3,35,-15
COc1ccc2nc(SCC(=O)NCc3ccccc3)[nH]c2c1,-7,37,-8,7,·
Cc1ccccc1[C@H](NC1c2ccccc2C=Cc2ccccc21)P(=O)(c1ccccc1)c1ccccc1,·,·,-12,·,·
Nc1nc(CN2CCCCCC2)nc(Nc2ccccc2)n1,1,-18,-9,3,13
O=C(COC(=O)CNC(=O)c1ccc(Cl)cc1Cl)NC(=O)NC1CCCCC1,3,4,-13,-3,·
Nc1nc(-c2ccc3ccccc3c2)cs1,0,67*,-3,18,4
Cc1ccc(CN2CC(N3CCCCC3)CS2(=O)=O)cc1 (centres undefined),·,·,-2,·,·
Cc1n[nH]c(C)c1N1C(=O)c2cccc3cc(Br)cc(c23)C1=O,-4,3,9,-4,-4
